Data from PubChem BioAssay (NCI).
This is part of a sample that, as a whole, favours compounds with a hit. Of some 83,000 tested, about 20% had one in any assay.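 A percent growth of 40 corresponds to 60% growth inhibition; 0 means no net growth; -100 means all cells died. Active threshold: below 10.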 Activity calls are given as the source filed them.

Columns and labels:
Assay in all cases: NCI-60 one-dose screen, 48 h (100 = growth as untreated, 0 = no growth, -100 = all killed)
Conditions in all cases: 10 µM unless noted
[1] = tested on: NCI-H23 lung
[2] = tested on: NCI-H226 lung
[3] = tested on: NCI-H322M lung
[4] = tested on: HOP-62 NSCLC
[5] = tested on: NCI-H460 lung
[6] = tested on: HOP-92 NSCLC
[7] = tested on: NCI-H522 lung
[8] = tested on: A549/ATCC NSCLC
[9] = tested on: 786-0 renal
[10] = tested on: COLO 205 colon

Measured: growth

COc1ccc(-c2cc(C(=O)N3N=C(c4ccc(N)cc4)CC3c3ccc(OC)cc3)c3cc(OC)ccc3n2)cc1 (stereo not given)
inactive: [1] 48.6% | [2] 94.9% | [3] 93.3% | [4] 60.1% | [5] 85.4% | [6] 56% | [7] 29.5% | [8] 76.6% | [9] 18.9% | [10] 96.3%

CO[C@@]12C=C[C@@]34CCC(=O)N3c3ccccc3[C@@H](O1)C4C2
inactive: [1] 99.9% | [2] 96.8% | [3] 99.8% | [4] 97.7% | [5] 104% | [6] 93% | [7] 92.7% | [8] 98.4% | [9] 101% | [10] 105%

C=C(C)[C@@H]1CC[C@]2(C(=O)OCCOCCOCC[P+](c3ccccc3)(c3ccccc3)c3ccccc3)CC[C@]3(C)[C@H](CC[C@@H]4[C@@]5(C)CC[C@H](C)C(C)(C)[C@@H]5CC[C@]43C)[C@@H]12
active: [1] -80% | [2] -70.9% | [3] -98.1% | [4] -79.5% | [5] -78% | [6] -83.3% | [7] -80.6% | [8] -83.7% | [9] -83.3% | [10] -82.2%

NC[C@@H]1CCN(c2cc3c(cc2F)c(=O)n(N)c(=O)n3Cc2ccc(-c3ccccc3)cc2)C1
inactive: [1] 87.2% | [2] 91.1% | [3] 96.8% | [4] 77.4% | [5] 99.7% | [6] 73.6% | [7] 68.8% | [8] 89.6% | [9] 66.2% | [10] 88.6%

CCOCc1nc2ccccc2c(=O)[nH]1
inactive: [1] 94.7% | [2] 91.7% | [3] 100% | [4] 102% | [5] 101% | [6] 102% | [7] 91.3% | [8] 100% | [9] 103% | [10] 108%

COc1ccc(/C=C/C(=O)c2ccc(NC(=O)CSc3nnc(-c4ccc(OC)c(OC)c4)n3-c3ccccc3)cc2)cc1
active: [7] -60.9% | [9] -67%
inactive: [1] 21.3% | [2] 80.7% | [3] 99.1% | [4] 48.5% | [5] 91.3% | [6] 52.7% | [8] 80% | [10] 26.7%

Cc1cc(C)nc(NS(=O)(=O)c2ccc(Nc3ccc4c5c(n(CCCN(C)C)c(=O)c4c3)-c3ccccc3C5=O)cc2)n1
inactive: [1] 83.9% | [2] 83.3% | [3] 109% | [4] 70.1% | [5] 28.9% | [6] 90.1% | [7] 73% | [8] 52.3% | [9] 80.5% | [10] 70.4%

CC(/C=C/c1ccccc1)=N/NC(=O)c1ccncc1
inactive: [1] 98.2% | [2] 104% | [3] 99.7% | [4] 103% | [5] 102% | [6] 77.8% | [7] 92.9% | [8] 93.4% | [9] 103% | [10] 119%

COc1ccccc1Nc1nnc(-c2ccc(Cl)cc2)o1
inactive: [1] 63.9% | [2] 73.6% | [3] 70.5% | [4] 47.4% | [5] 16.1% | [6] 91.1% | [7] 16.6% | [8] 34.4% | [9] 75.8% | [10] 35.3%

CC1=C/C(=N\N=C2/C=C(C)CC(C)(C)C2)CC(C)(C)C1
inactive: [1] 102% | [2] 106% | [3] 92.7% | [4] 90.9% | [5] 104% | [6] 92.3% | [7] 81.4% | [8] 88.6% | [9] 102% | [10] 119%

O=C(CCc1nnc2sc(OCc3ccccc3)nn12)c1nc2ccc([N+](=O)[O-])cc2[nH]1
inactive: [1] 84.6% | [2] 94.8% | [3] 93.3% | [4] 102% | [5] 105% | [6] 106% | [7] 79.2% | [8] 94.3% | [9] 108% | [10] 99.5%

CN(C)CSc1nc2ccccc2s1
inactive: [1] 92.9% | [2] 95.1% | [3] 94.8% | [4] 88% | [5] 109% | [6] 78.7% | [7] 91.5% | [8] 101% | [9] 95.4% | [10] 91.6%

Cn1c2c(c3ccc(-c4ccn[nH]4)cc3c1=O)C(=O)c1ccccc1-2
inactive: [1] 25.3% | [3] 87.3% | [4] 17.2% | [6] 79.3% | [7] 48.8% | [9] 12.3% | [10] 53.8%
active: [2] 0.642% | [5] 1.75% | [8] 8.44%

C#C[C@@]1(O)[C@@H](CO)O[C@@H](n2cc(Cl)c3c(N)ccnc32)[C@@H]1O
inactive: [1] 71.9% | [2] 96.7% | [3] 74.6% | [4] 120% | [5] 25.1% | [6] 48.2% | [7] 75.1% | [8] 67% | [9] 81.2% | [10] 63.4%

Nc1n[nH]c2cccc(C#Cc3cccc(NC(=O)c4cc(N5CCOCC5)cc(C(F)(F)F)c4)c3)c12
inactive: [1] 45% | [2] 43.9% | [3] 55.2% | [4] 48.2% | [5] 47.3% | [6] 34.1% | [7] 53.2% | [8] 69.5% | [9] 57.7% | [10] 18.2%

COc1cc(C2=NN(C(C)=O)C(c3cccc(Nc4ccnc5cc(C(F)(F)F)ccc45)c3)C2)cc(OC)c1OC (stereo not given)
inactive: [1] 62.8% | [2] 66.5% | [3] 68.3% | [4] 63.9% | [5] 57.6% | [6] 25.3% | [7] 55.7% | [8] 53.1% | [9] 58.8% | [10] 50.3%

CSc1nc(-c2ccc(F)cc2)c(C#N)c(N2CCOCC2)n1
inactive: [1] 101% | [2] 80% | [3] 92.6% | [4] 97.3% | [5] 102% | [6] 73.9% | [7] 90.1% | [8] 88.6% | [9] 93.7% | [10] 106%

C[C@H](Oc1cc(-c2cnn(C3CCNCC3)c2)cnc1N)c1c(Cl)ccc(F)c1Cl
inactive: [1] 71.6% | [2] 109% | [3] 75.2% | [4] 66.5% | [5] 57.9% | [6] 41.1% | [7] 73.1% | [8] 72% | [9] 49.2% | [10] 46.3%

Cc1cccc(C)c1NC(=O)CN(CC(C)C)CC(O)COc1ccccc1 (stereo not given)
inactive: [1] 86% | [2] 94.9% | [3] 97.7% | [4] 90% | [5] 111% | [6] 91.4% | [7] 82.3% | [8] 90.6% | [9] 78.6% | [10] 100%

COc1ccc(/C=C/C(=O)Nc2ncnc3nc[nH]c23)cc1
inactive: [1] 97.7% | [2] 104% | [3] 101% | [4] 109% | [5] 99.2% | [6] 106% | [7] 81.1% | [8] 92.9% | [9] 95.6% | [10] 115%

CCCNc1nc(C)[nH]c(=O)c1S
inactive: [1] 102% | [2] 122% | [3] 85.3% | [4] 119% | [5] 111% | [7] 91% | [8] 110% | [9] 110% | [10] 115%
active: [6] -2.9%

COc1cc(C(=O)Nc2cc(OC)c3ccn(C)c3c2)cc2c1C[C@]1(C)CC[C@@H](O)C(C)(C)[C@H]1O2
active: [6] 8.71% | [7] -3.97% | [9] 0.587% | [10] 3.69%
inactive: [1] 30.3% | [2] 76.7% | [3] 57.3% | [4] 11.7% | [5] 14% | [8] 24.1%

O=C1NN(c2ccccc2)C(c2ccc3c(c2)OCO3)N2CCC[C@@H]12 (stereo not given in full)
inactive: [1] 88.2% | [2] 105% | [3] 88.3% | [4] 91.4% | [5] 106% | [6] 107% | [7] 70.1% | [8] 97.9% | [9] 98.2% | [10] 104%

Nc1c(C(=O)Nc2ccccn2)sc2nc3c(cc12)CCCCC3
inactive: [1] 29.9% | [2] 77% | [3] 52.6% | [4] 40.2% | [6] 67.5% | [8] 20.9% | [9] 27.6%
active: [5] 6.46% | [7] 2.61% | [10] 6.18%

CCOC(=O)C(=Cc1c(-c2ccccc2)[nH]c2ccccc12)C(=O)OCC
inactive: [1] 50.7% | [2] 60.1% | [3] 81.3% | [4] 75.9% | [5] 21.5% | [8] 40.3% | [9] 90.4% | [10] 58.7%
active: [6] -5.04% | [7] -33.7%

C/C(=N\NC(=O)c1ccncc1)c1ccc(N)cc1
inactive: [1] 101% | [2] 102% | [3] 91.5% | [4] 95.8% | [5] 99.3% | [6] 80.6% | [7] 75.4% | [8] 90.6% | [9] 99% | [10] 117%
